Here are results for 12 molecules from ChEMBL document CHEMBL3988442, “University of Dundee, Small-Polar-MMV Screening Library” (2021).

Assay [1] deals with T1, Aspartate--tRNA(Asp/Asn) ligase (Mycobacterium tuberculosis (strain ATCC 25618 / H37Rv)) (UniProt P9WFW3).
T1 sequence (whole entry): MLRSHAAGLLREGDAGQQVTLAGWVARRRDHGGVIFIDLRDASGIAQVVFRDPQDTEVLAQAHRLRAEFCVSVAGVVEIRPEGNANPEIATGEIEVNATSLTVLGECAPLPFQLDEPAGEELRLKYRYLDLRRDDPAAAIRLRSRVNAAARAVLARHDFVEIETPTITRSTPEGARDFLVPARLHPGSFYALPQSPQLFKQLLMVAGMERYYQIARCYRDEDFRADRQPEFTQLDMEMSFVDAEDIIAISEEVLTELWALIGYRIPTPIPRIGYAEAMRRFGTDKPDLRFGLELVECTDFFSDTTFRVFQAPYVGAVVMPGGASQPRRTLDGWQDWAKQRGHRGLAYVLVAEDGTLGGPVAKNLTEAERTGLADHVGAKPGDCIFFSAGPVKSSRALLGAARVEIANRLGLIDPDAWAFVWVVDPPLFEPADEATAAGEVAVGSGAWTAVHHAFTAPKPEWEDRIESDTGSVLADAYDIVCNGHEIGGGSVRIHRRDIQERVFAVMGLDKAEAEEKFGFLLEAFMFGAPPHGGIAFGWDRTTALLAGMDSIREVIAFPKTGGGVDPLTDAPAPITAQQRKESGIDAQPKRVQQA
Put plainly: Assay for Asp RNA synthetase-1 from Mycobacterium tuberculosis. It counts as functional. More on the design: scale not given: direction of the effect not stated beside the values. To be noted: 30 µM.

For assay [2], the target named is Shiga toxin 2 (Escherichia coli O157:H7) (UniProt P09385+P09386). As to the kind of experiment: E. coli 0.157:H7 Shiga Toxin SOP - stx2 screening assay. Format: functional. Details: scale not given: direction of the effect not stated beside the values. To be noted: 30 µM.

Structures are written as SMILES.

As for `O=C(NCCCn1cncn1)NCC(c1ccco1)N1CCCCC1` (centres undefined), the Percent Effect was 7.12% in assay [1] and 18.2% in assay [2].
Take `CS(=O)(=O)c1ccccc1C(=O)NCC1Cc2ccccc2O1` (centres undefined): the values for the Percent Effect in assay [1] and in assay [2] were 9.98% and -13%, respectively.
For `Cc1cncc(C2CCCN(C(=O)c3cccn3C)C2)n1` (centres undefined), in that order: 1.84% and -12.2%.
For `Cc1nc(C2CCN(C(=O)c3ccc(=O)n(C)c3)CC2)c2sccn12`, in that order: 3.56% and -17.4%.
For `Cc1cn2c(n1)CCC(NC(=O)c1cnc(C)nc1C(C)C)C2` (centres undefined), in that order: 2.91% and 20.9%.
With `CN(C)[C@@H]1CN(Cc2ccco2)C[C@@H]2CCCO[C@@H]21`, the results for the Percent Effect in assay [1] and in assay [2] were -2% and 6.7%, respectively.
For `CCOc1ccc(S(=O)(=O)NC(=O)CCC2CCCO2)cc1` (centres undefined), in that order: 2.17% and 23.1%.
The like results for `COc1ccc(NC(=O)N2CCN(c3ncccn3)CC2)cn1` were, in that order, -4.63% and -16.1%.
On to `NC(=O)c1cnn2c1NCC(CNCCc1ccco1)C2` (centres undefined), for which the Percent Effect in assay [1] was found to be 0.367%; in assay [2], 26.6%.
The like results for `Cc1noc(Cl)c1CCC(=O)N1CCc2sccc2C1` were, in that order, -1.63% and 18.9%.
In the case of `CN1CCN(C(=O)c2nc3c(o2)CN(C(=O)c2cccnc2)C3)CC1`, the Percent Effect in assay [1] is 2.23%; in assay [2] it was -53.6%.
For `Cn1nc2c(cc1=O)CN(Cc1nnc(-c3ccc(F)cc3)o1)CC2`, in that order: 19.5% and -108%.
